Assay results reported in ChEMBL document CHEMBL3988442, “University of Dundee, Small-Polar-MMV Screening Library” (2021).

These compounds were tested against Shiga toxin 2 (Escherichia coli O157:H7) (UniProt P09385+P09386) (assay: E. coli 0.157:H7 Shiga Toxin SOP - stx2 screening assay). Settings: 30 µM.
Type: functional
Design: scale not given: direction of the effect not stated beside the values

| SMILES | Percent Effect |
| --- | --- |
| O=C(NCc1csc(Br)c1)c1ccc(=O)[nH]n1 | -13.6% |
| Cn1ccnc1CN1CCCC1c1noc(C2CC2)n1 (stereo unspecified) | -7.56% |
| CCOC(C)c1nc(CN2CCN(c3nccc(C)n3)CC2)cs1 (stereo unspecified) | -1.8% |
| Cc1ccc2cc(C(=O)NCCn3nc4ccccn4c3=O)[nH]c2c1 | -70.8% |
| Cc1ncc(CNCC2CCCN2c2cccnn2)s1 (stereo unspecified) | -14.7% |
| CC1CCN(CCNC(=O)c2cncnc2C(C)C)CC1 | -18.7% |
| Cc1cnn(CC2CCCCN2Cc2nc(-c3ccoc3)no2)c1 (stereo unspecified) | 26.6% |
| O=C(NC1CCC1)[C@@H]1CCO[C@@H]2CCN(CCc3ccccc3)C[C@H]21 | -26.8% |
| CN(CCC#N)C(=O)CN1CCCC1c1ccsc1 (stereo unspecified) | 22% |
| Cn1ccc(NC(=O)Cc2cccc(F)c2)n1 | -9.92% |
| CCN(CC(=O)NC(C)C)S(=O)(=O)N1CCCCCC1 | -4.09% |
| CCn1nc(C(C)C)cc1C(=O)NCCCOC | 3.47% |
| Cc1ccc(N2CCCC(NCC(=O)NCC3CC3)C2)nn1 (stereo unspecified) | -32.6% |
| Cc1cnc2c(c1NCc1ccncc1)c(=O)n(C)c(=O)n2C | 1.78% |
| CCCc1noc(CCC(=O)N2CCCC2c2ccsc2)n1 (stereo unspecified) | 8.4% |
| Cc1ncsc1C(=O)N1CCCN(Cc2cscn2)CC1 | 16.9% |
| CN(Cc1ccco1)C[C@H]1OC[C@@H]2CCN(Cc3nccs3)C[C@@H]21 | -45.7% |
| COCC1c2c(cnn2CC2CC2)CCN1Cc1cccs1 (stereo unspecified) | 0.46% |
| O=C1CCSCC(C(=O)N2CCN(C3CCCCC3)CC2)N1 (stereo unspecified) | -2.45% |
| CCN(CC)C1CCN(C(=O)NCc2c(C)noc2C)CC1 | -1.12% |
| Cc1cccc(CN2C(=O)CO[C@@H]3CN(CCO)C[C@H]32)c1 | 2.07% |
